# Measured values from PubChem BioAssay (NCI).
# This is part of a sample that, as a whole, favours compounds with a hit. Of some 79,000 tested, about 15% had one in any assay. Unmarked numbers belong to inactive results. The source made the active and inactive calls. Rule as the data show it: active = growth inhibition above about 70%; inactive = the rest.
# Assays:
# [1] = NCI Yeast Anticancer Drug Screen. Data for the rad52 strain (AID 147);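 also: 0% = growth of vehicle-treated control cultures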; conditions: S. cerevisiae rad52 mutant growth inhibition, stronger effect = higher value
# Outline: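 Genetically altered yeast (DNA damage repair defect) treated with compound; inhibition calculated relative to vehicle.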
# [2] = NCI Yeast Anticancer Drug Screen. Data for the wt1 strain (AID 149);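 also: 0% = growth of vehicle-treated wt1 cultures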; conditions: S. cerevisiae wt1 strain (SPY 50644) growth inhibition, stronger effect = higher value
# Outline: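 wt1 yeast, compound-treated; % growth inhibition vs vehicle control.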
# [3] = NCI Yeast Anticancer Drug Screen. Data for the rad50EPP+ strain (AID 151);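 also: 0% = growth of vehicle-treated control cultures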; conditions: S. cerevisiae rad50 mutant strain, stronger effect = higher value
# Outline: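 Strain rad50EPP+; compound exposure; % growth inhibition vs vehicle.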
# [4] = NCI Yeast Anticancer Drug Screen. Data for the mgt1 strain (AID 153); conditions: S. cerevisiae mgt1 mutant growth inhibition, stronger effect = higher value
# Outline: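 Read-out: yeast growth inhibition vs vehicle control. Strain mgt1, drawn from a panel altered in DNA damage repair or cell cycle control.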
# [5] = NCI Yeast Anticancer Drug Screen. Data for the rad50 strain (AID 155);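 also: 0% = growth of vehicle-only cultures of the same strain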; conditions: S. cerevisiae rad50 strain growth inhibition, stronger effect = higher value
# Outline: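 Genetically altered yeast (DNA repair pathway); compound treatment; growth inhibition vs vehicle ctrl.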
# [6] = NCI Yeast Anticancer Drug Screen. Data for the mec2-1 strain (AID 157); conditions: S. cerevisiae mec2-1 strain, stronger effect = higher value
# Outline: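 Cells of the genetically defined mec2-1 yeast strain are incubated with test compound. Inhibition of growth is calculated against vehicle-treated controls.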
# [7] = NCI Yeast Anticancer Drug Screen. Data for the rad14 strain (AID 159);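 also: 0% = growth of vehicle-treated control cultures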; conditions: S. cerevisiae rad14 strain growth inhibition, stronger effect = higher value
# Outline: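 Test compounds were applied to a repair-deficient yeast strain. Its growth was then compared with that of cultures given vehicle alone, and inhibition was expressed relative to those controls.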
# [8] = NCI Yeast Anticancer Drug Screen. Data for the CLN2oe strain (AID 163);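 also: 0% = growth of vehicle-only control cultures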; conditions: S. cerevisiae CLN2oe strain, stronger effect = higher value
# Outline: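 Strain altered in cell-cycle control, incubated with compound; growth compared to solvent-treated controls.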
# [9] = NCI Yeast Anticancer Drug Screen. Data for the cln2 rad14 strain (AID 165);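 also: 0% = growth equal to vehicle treated cultures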; conditions: S. cerevisiae cln2 rad14 strain, stronger effect = higher value
# Outline: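 The screen exposed genetically defined yeast (cln2 rad14) to test compounds and scored growth inhibition relative to vehicle-treated controls.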
# [10] = NCI Yeast Anticancer Drug Screen. Data for the bub3 strain (AID 167); conditions: S. cerevisiae bub3 mutant strain, stronger effect = higher value
# Outline: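 Yeast carrying a defined mutation is treated with each compound, and growth is compared with that of vehicle-exposed cells to give inhibition.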
# [11] = NCI Yeast Anticancer Drug Screen. Data for the wt2 strain (AID 169);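 also: 0% = growth of vehicle-treated yeast cultures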; conditions: S. cerevisiae wt2 strain growth inhibition, stronger effect = higher value
# Outline: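 Steps: yeast strain treated with compound; growth recorded; inhibition calculated relative to cultures given vehicle alone.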
# [12] = NCI Yeast Anticancer Drug Screen. Data for the mlh1 strain (AID 171);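 also: 0% = growth of vehicle-treated control cultures of the same strain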; conditions: S. cerevisiae mlh1 strain growth inhibition, stronger effect = higher value
# Outline: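 Yeast screen: mutant strain plus compound, growth scored against vehicle control wells.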
# [13] = NCI Yeast Anticancer Drug Screen. Data for the sgs1 strain (AID 173);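 also: 0% = growth of vehicle-only control cultures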; conditions: S. cerevisiae sgs1 mutant, stronger effect = higher value
# Outline: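 Inhibition of yeast growth served as the measure. The mutant strain was treated with each compound, and growth was normalised to cultures receiving vehicle alone.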
# [14] = NCI Yeast Anticancer Drug Screen. Data for the mlh1 rad18 strain (AID 175); conditions: S. cerevisiae mlh1 rad18 strain growth inhibition, stronger effect = higher value
# Outline: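 Compound-treated yeast growth, normalised to vehicle controls. Strain bears defined DNA repair mutations.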
# [15] = NCI Yeast Anticancer Drug Screen. Data for the rad18 strain (AID 177); conditions: S. cerevisiae rad18 mutant growth inhibition, stronger effect = higher value
# Outline: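 Inhibition values reflect reduced yeast growth compared with vehicle-treated controls, using a strain engineered with a DNA damage repair defect.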
# [16] = at 5.0 µM (retest, dose inferred, filed as 0.5)
# [17] = at 50.0 µM (retest, dose inferred, filed as 5.0)
structure (smiles),measurement,setting,value
C=C1CCC(O)C/C1=C/C=C1\CCCC2(C)C1CCC2C(C)CCCC(C)C (stereo not given),growth inhibition,[1]; at 1.2 µM,-22%
same,growth inhibition,[1]; at 3.7 µM,-3%
same,growth inhibition,[1]; at 11.0 µM,-11%
same,growth inhibition,[1]; at 33.0 µM,4%
same,growth inhibition,[1]; at 100.0 µM,49%
same,growth inhibition,[2]; at 1.2 µM,-26%
same,growth inhibition,[2]; at 3.7 µM,-16%
same,growth inhibition,[2]; at 11.0 µM,-12%
same,growth inhibition,[2]; at 33.0 µM,-15%
same,growth inhibition,[2]; at 100.0 µM,4%
same,growth inhibition,[3]; at 1.2 µM,-16%
same,growth inhibition,[3]; at 3.7 µM,-20%
same,growth inhibition,[3]; at 11.0 µM,-22%
same,growth inhibition,[3]; at 33.0 µM,-8%
same,growth inhibition,[3]; at 100.0 µM,73% (active)
same,growth inhibition,[4]; at 1.2 µM,-21%
same,growth inhibition,[4]; at 3.7 µM,-15%
same,growth inhibition,[4]; at 11.0 µM,-7%
same,growth inhibition,[4]; at 33.0 µM,-21%
same,growth inhibition,[4]; at 100.0 µM,52%
same,growth inhibition,[5]; at 1.2 µM,-18%
same,growth inhibition,[5]; at 3.7 µM,-9%
same,growth inhibition,[5]; [16],13%
same,growth inhibition,[5]; at 11.0 µM,5%
same,growth inhibition,[5]; at 33.0 µM,0%
same,growth inhibition,[5]; [17],84% (active)
same,growth inhibition,[5]; at 50.0 µM,51.8%
same,growth inhibition,[5]; at 100.0 µM,30%
same,growth inhibition,[6]; at 1.2 µM,-40%
same,growth inhibition,[6]; at 3.7 µM,-25%
same,growth inhibition,[6]; [16],12%
same,growth inhibition,[6]; at 11.0 µM,-18%
same,growth inhibition,[6]; at 33.0 µM,2%
same,growth inhibition,[6]; [17],94% (active)
same,growth inhibition,[6]; at 50.0 µM,-9.05%
same,growth inhibition,[6]; at 100.0 µM,-15%
same,growth inhibition,[7]; at 1.2 µM,-14%
same,growth inhibition,[7]; at 3.7 µM,-27%
same,growth inhibition,[7]; at 11.0 µM,-23%
same,growth inhibition,[7]; at 33.0 µM,-23%
same,growth inhibition,[7]; at 100.0 µM,38%
same,growth inhibition,[8]; at 1.2 µM,-11%
same,growth inhibition,[8]; at 3.7 µM,8%
same,growth inhibition,[8]; at 11.0 µM,2%
same,growth inhibition,[8]; at 33.0 µM,6%
same,growth inhibition,[8]; at 100.0 µM,39%
same,growth inhibition,[9]; [16],9%
same,growth inhibition,[9]; [17],19%
same,growth inhibition,[9]; at 50.0 µM,4.95%
same,growth inhibition,[10]; at 1.2 µM,-25%
same,growth inhibition,[10]; at 3.7 µM,-23%
same,growth inhibition,[10]; [16],9%
same,growth inhibition,[10]; at 11.0 µM,-27%
same,growth inhibition,[10]; at 33.0 µM,-13%
same,growth inhibition,[10]; [17],69%
same,growth inhibition,[10]; at 50.0 µM,24.1%
same,growth inhibition,[10]; at 100.0 µM,7%
same,growth inhibition,[11]; at 1.2 µM,-8%
same,growth inhibition,[11]; at 3.7 µM,-14%
same,growth inhibition,[11]; at 11.0 µM,-18%
same,growth inhibition,[11]; at 33.0 µM,-27%
same,growth inhibition,[11]; at 100.0 µM,22%
same,growth inhibition,[12]; at 1.2 µM,-24%
same,growth inhibition,[12]; at 3.7 µM,-26%
same,growth inhibition,[12]; at 11.0 µM,-26%
same,growth inhibition,[12]; at 33.0 µM,-5%
same,growth inhibition,[12]; at 100.0 µM,18%
same,growth inhibition,[13]; at 1.2 µM,-23%
same,growth inhibition,[13]; at 3.7 µM,-6%
same,growth inhibition,[13]; at 11.0 µM,-25%
same,growth inhibition,[13]; at 33.0 µM,-13%
same,growth inhibition,[13]; at 100.0 µM,35%
same,growth inhibition,[14]; [16],11%
same,growth inhibition,[14]; [17],93% (active)
same,growth inhibition,[14]; at 50.0 µM,82.9% (active)
same,growth inhibition,[15]; at 1.2 µM,-10%
same,growth inhibition,[15]; at 3.7 µM,-6%
same,growth inhibition,[15]; at 11.0 µM,-8%
same,growth inhibition,[15]; at 33.0 µM,13%
same,growth inhibition,[15]; at 100.0 µM,34%
